A selection: hits, their analogues and other compounds. The true share with any hit is near 0.99%.
TRPML1 blocker – blocks the human TRPML1 channel. Q9GZU1. TRPML1-inducible cells, Ca2+ dye fluorescence, FDSS; stronger effect = lower value; inhibition of EC80 agonist-evoked calcium signal. activity change, negative = inhibition, % (test concentration not listed). 0.02% of 390,000 active. AID 624415; in the data active = activity change below about -50%; inconclusive = between about -30% and that limit;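 also: stimulus is agonist 54-4 at its EC80 concentration; % is scaled to controls: 0 for no effect and ±100 for the full control effect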
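Calcium fluorescence in TRPML1-DL cells induced overnight with Tet: a 110 s read after compound pin addition, then a 110 s antagonist read after challenge with 54-4 at 4 uM final (EC80).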
TRPML1 agonist – activates the human TRPML1 channel; Q9GZU1; TRPML1-expressing cells, Ca2+ dye fluorescence, FDSS; activation, % (no concentration beside the values); 0.12% of 410,000 active; AID 624414; in the data active = activation above about 50%; inconclusive = mostly about 30% to 49%; also: 0% is about no effect
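Tetracycline-induced TRPML1-DL cells are seeded and incubated overnight before loading with a no-wash Ca2+ dye and quencher. Agonist activity is taken from the 110 s fluorescence read following compound pin-transfer on an FDSS, before EC80 54-4 challenge.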
TRHR PAM – allosteric enhancers of human TRH receptor | enhancement, % at 2 µM | P34981 | TRHR cells, fluo-8 calcium fluorescence, EC20 TRH enhancement | 0.66% of 360,000 active; in the data active = enhancement above about 30%; also: 0% is about no effect
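TRHR-expressing cells loaded with fluo-8 calcium dye were read kinetically (ex 480/em 530) during compound addition, then stimulated with an EC20 of TRH (10 nM final). Enhancement of the Gq-mediated intracellular calcium response was scored.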
TRHR agonist – agonists of human TRH receptor; P34981; TRHR cells, calcium flux fluo-8, FDSS agonist mode; activation, % at 2 µM; 0.18% of 360,000 active; AID 493084; in the data active = activation above about 30%; also: 0% is about no effect
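TRHR-expressing cells, plated overnight in medium with 10% serum, were loaded with fluo-8 calcium dye at room temperature. After a 10 s baseline, library compound was pin-added and calcium release was recorded kinetically (ex 480/em 530) as agonist response.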
TRPV1 ag – activates the human vanilloid receptor TRPV1 | TRPV1-expressing cells, Fluo-8 calcium influx, agonist mode | activation, % at 8.33 µM | 0.19% of 320,000 active | AID 540275; in the data active = activation above about 80%; inconclusive = between about 30% and that limit; also: 0% is about no effect
Target sequence (Q8NER1 whole entry, looked up): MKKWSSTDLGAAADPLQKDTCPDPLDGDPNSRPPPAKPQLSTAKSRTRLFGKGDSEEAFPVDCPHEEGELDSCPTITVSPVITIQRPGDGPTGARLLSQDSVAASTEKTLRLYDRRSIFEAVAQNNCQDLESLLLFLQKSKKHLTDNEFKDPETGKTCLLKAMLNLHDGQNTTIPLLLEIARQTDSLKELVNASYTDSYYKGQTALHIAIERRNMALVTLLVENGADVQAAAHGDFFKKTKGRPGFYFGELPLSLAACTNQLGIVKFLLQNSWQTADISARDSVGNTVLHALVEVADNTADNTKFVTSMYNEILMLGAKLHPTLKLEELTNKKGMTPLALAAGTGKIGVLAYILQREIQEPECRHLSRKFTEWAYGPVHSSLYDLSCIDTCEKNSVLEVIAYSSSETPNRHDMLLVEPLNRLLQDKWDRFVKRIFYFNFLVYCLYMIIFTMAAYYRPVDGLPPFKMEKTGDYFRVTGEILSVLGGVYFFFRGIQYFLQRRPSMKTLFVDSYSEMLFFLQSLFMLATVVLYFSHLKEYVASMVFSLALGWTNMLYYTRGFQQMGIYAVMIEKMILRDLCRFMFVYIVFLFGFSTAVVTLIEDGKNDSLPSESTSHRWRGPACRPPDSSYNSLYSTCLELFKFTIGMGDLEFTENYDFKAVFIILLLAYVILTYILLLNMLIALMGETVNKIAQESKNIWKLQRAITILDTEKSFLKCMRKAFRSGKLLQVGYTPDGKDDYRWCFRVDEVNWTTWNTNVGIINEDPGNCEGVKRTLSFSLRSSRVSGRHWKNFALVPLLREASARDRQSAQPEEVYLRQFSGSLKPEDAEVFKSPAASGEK
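Fluo-8 calcium influx in TRPV1-expressing cells, kinetic read (ex 480/em 520 nm). Compound added and read 3 min for agonist activity, followed by capsaicin at EC20 final and 2 min further read for enhancement.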
TRPV1 potentiator – human TRPV1 potentiation. Q8NER1. TRPV1-expressing cells, Fluo-8 calcium influx, capsaicin EC20 potentiation. potentiation, % at 8.33 µM. 0.02% of 320,000 active; in the data active = potentiation above about 80%; inconclusive = between about 30% and that limit; also: 0% is about no effect
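Fluo-8 calcium influx in TRPV1-expressing cells, kinetic read (ex 480/em 520 nm). Compound added and read 3 min for agonist activity, followed by capsaicin at EC20 final and 2 min further read for enhancement.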
Active calls of the source: *; ? = inconclusive; · = not tested or not shown; ! = repeats disagree.

SMILES	TRPML1 blocker	TRPML1 agonist	TRHR PAM	TRHR agonist	TRPV1 ag	TRPV1 potentiator
Cc1nc(N2CCN(c3ccccn3)CC2)c2c(C)c(C(=O)Nc3ccc(Br)cc3C)sc2n1	1.3	55.5*	-0.7	-0.2	-2.3	10.8
COc1ccc(-c2nc3ccccc3nc2-c2ccccc2)cc1	-1.1	3.4	9.3	-0.1	17.1	-6.4
Cn1ccc2c(N3CCCCC3)cc3c(c21)C1CCC3C1 (configuration not stated)	-24.5	57.0*	·	·	·	·
COc1cccc(-c2cc(C(=O)N3CCN(S(=O)(=O)c4ccc(Br)cc4)CC3)[nH]n2)c1	-6.9	0.5	8.6	0.7	6.2	5.6
O=C(CSc1nc2c([nH]c3ccccc32)c(=O)n1-c1ccc(F)cc1)N1CCCCCC1	4.3	0.1	1.5	0.2	·	·
CSc1ncc(Cl)c(C(=O)Nc2c(C(=O)c3ccc(Cl)cc3)oc3ccccc23)n1	2.2	0.4	47.3*	0.2	·	·
COc1ccc(-c2cc(C(F)(F)F)nc(SCC(=O)NC(C)c3ccccc3)n2)cc1 (configuration not stated)	-4.4	-0.1	22.5	1.3	·	·
Cc1ccc(S(=O)(=O)Nc2cc(C(F)(F)F)ccc2N2CCOCC2)cc1C	-11.1	85.3*	8.5	1.0	28.0	-16.4
O=C(NC1CC(=O)N(c2ccc(F)cc2)C1)C(c1ccccc1)c1ccccc1 (configuration not stated)	-17.7	1.7	-6.5	0.5	·	·
CC(=O)NC(=S)Nc1ccc(S(=O)(=O)N2CCOCC2)cc1	5.6	-0.5	31.9*	0.2	2.7	6.0
COc1cccc(NC(=O)c2ccc(S(=O)(=O)NCc3cccnc3)cc2)c1	18.1	-1.5	0.8	-0.1	1.9	3.2
CC(C)Cc1ccc(C(=O)Nc2ccc(Cc3ccncc3)cc2)o1	1.3	-0.9	38.1*	-0.2	?	-2.9
O=C(C[N+]12CN3CN(CN(C3)C1)C2)c1ccc(Cl)cc1	·	0.4	·	·	·	·
COc1ccc(S(=O)(=O)N2CCN(C(=O)c3cc(-c4ccccc4OC)n[nH]3)CC2)cc1	2.1	1.8	2.2	-0.2	81.9*	16.8
Cc1ccc(NC(=O)Cn2nnc(C(=O)NCc3ccc4c(c3)OCO4)c2N)cc1Cl	3.4	-0.1	7.0	0.8	·	·
CCN1CCN(S(=O)(=O)c2ccc(Cl)c(C(=O)Nc3cc(Cl)ccc3N3CCOCC3)c2)CC1	-20.5	73.7*	-9.9	0.1	23.3	-12.2
CCN(CC)CCN(CC)c1ccc(/C=C/c2ccnc3ccccc23)cc1	·	4.2	·	·	·	·
O=C(CN1CCN(CC(=O)Nc2ccccc2Cl)CC1)NCC1(N2CCOCC2)CCCCC1	-10.4	98.2*	-1.7	1.0	-0.3	3.2
COc1ccc(N=Nc2nc3ccc(Br)cc3n2C)cc1	-6.0	53.6*	4.3	-0.1	1.1	-10.8
COC(=O)c1ccc(C2Nc3c(C)cc(C)cc3C3C=CCC32)cc1 (configuration not stated)	12.6	-0.3	14.2	-0.4	·	·
COc1ccc(C(=O)N[C@H](C(=O)NCc2ccco2)C(C)C)cc1	20.9	-1.1	-4.1	-0.4	-0.7	15.0
COc1cccc(NC(=S)N(CCCN2CCC(C)CC2)Cc2cccs2)c1	40.8	0.5	30.3*	0.0	1.7	0.4
CC(=O)c1c(C)[nH]c(C(=O)Nc2ccc(Cl)cc2)c1C	-2.2	1.8	36.0*	-1.1	4.0	-2.5
O=C(NC(=S)NNC(=O)c1cccs1)c1ccccc1	-10.2	-0.3	-4.1	6.4	-2.2	1.3
COc1ccc(/C=C/C(=O)Nc2nc3n(n2)C(c2ccc(F)cc2)C=C(c2ccccc2)N3)cc1 (configuration not stated)	28.6	-0.6	0.4	0.4	·	·
SMILES	TRPML1 blocker	TRPML1 agonist	TRHR PAM	TRHR agonist	TRPV1 ag	TRPV1 potentiator
CCOC(=O)N1CCN(C(=O)c2ccc3c(c2)ncn3C2CCCC2)CC1	16.4	-0.5	34.5*	-0.5	-1.4	3.6
Cc1cc2c(s1)c1cnn(Cc3c(F)cccc3C(F)(F)F)c(=O)c1n2C	·	·	-1.4	-0.6	·	·
CCN(CC)c1ccc2cc(C(=O)Nc3ccccn3)c(=O)oc2c1	-14.8	10.0	-7.7	37.4*	29.5	-9.0
O=C(NCc1ccccn1)C(=O)NCc1ccccn1	2.1	-0.7	9.0	0.4	-14.7	96.7*
Cn1ccc2c(N3CCCC3)cc3c(c21)C1CCC3C1 (configuration not stated)	-0.2	-0.4	·	·	·	·
NC(=O)C1CCN(c2nc(C3CC3)nc3c2nnn3Cc2ccccc2)CC1	12.1	0.2	30.3*	-0.9	5.8	-5.2
CCOc1ccc(-n2c(=O)c3sccc3n(CC(=O)NC3CCCCC3)c2=O)cc1	38.5	-0.1	38.6*	-0.8	-0.2	3.4
CC(=O)Nc1ccc2nc(CN3CCN(Cc4ccc(F)cc4)C(CCO)C3)ccc2c1 (configuration not stated)	10.6	-0.1	35.6*	0.1	-0.9	4.5
CC(=O)c1ccc(NS(=O)(=O)c2ccc(Br)s2)cc1	-1.3	-1.3	1.7	0.1	·	·
COc1cc(/C=C/c2ccnc3ccccc23)ccc1N(C)C	·	57.7*	·	·	·	·
COc1ccc(CN(C(=O)c2snc(C(N)=O)c2N)C(C(=O)NC2CCCC2)c2cc(OC)ccc2OC)cc1 (configuration not stated)	-3.0	-0.8	34.4*	-0.7	3.4	3.6
CCc1ccc2[nH]c(=O)c(CN(Cc3cccnc3)Cc3nnnn3Cc3ccccc3)cc2c1	·	1.6	·	·	·	·
COc1cc(C)c(NC(C)C(=O)c2c(C)[nH]c3ccccc23)cc1OC (configuration not stated)	·	-0.9	·	·	·	·
Cc1cc2c(s1)c1cnn(Cc3ccc(C(=O)O)cc3)c(=O)c1n2C	·	·	8.0	-0.5	·	·
CCc1ccccc1N(CC)C(=O)c1c(C)oc2ncnc(N3CCOCC3)c12	-5.3	0.7	-8.7	0.2	·	·
COc1ccc(NC(=O)N2CCN3CCCCC3C2)cc1OC (configuration not stated)	-50.6*	0.8	0.3	0.7	·	·
N#CNC(=Nc1ccccc1)SCc1ccc(C(=O)O)cc1	-12.7	1.8	5.3	1.7	-1.8	8.0
COc1ccc(N2C(=O)C3C4C=CC(CC4)C3C2=O)c([N+](=O)[O-])c1 (configuration not stated)	-12.9	0.5	39.0*	-0.4	5.2	-3.5
CC(C)NC(=O)c1onc(CSc2ccccc2)c1C(=O)O	-4.8	-0.4	31.0*	1.3	1.6	6.8
O=C1CCC/C(=N/NC(=O)c2sc3ccccc3c2Cl)C1	-7.1	58.2*	4.2	38.7*	23.1	15.3
COc1ccc(CNC(=O)C/C(C)=N/NC(=O)COc2ccc(C)cc2Br)cc1	-10.7	-0.9	32.3*	0.0	1.4	2.7
COc1ccc(NC(=O)CC2C(=O)N(c3ccc(F)cc3)C(=O)N2CCc2sccc2C)cc1 (configuration not stated)	-20.0	0.6	1.3	0.7	·	·
Cc1cc2c(s1)c1cnn(Cc3ccc(S(C)(=O)=O)cc3)c(=O)c1n2C	·	·	-1.3	-0.8	·	·
CCCOc1ccc(C(=O)NNC(=S)NC(=O)c2ccccc2)cc1	-13.4	-0.3	2.1	37.6*	21.1	-25.5
O=[S+]([O-])(c1ccc2c(c1)OCCO2)N1CCN([S+](=O)([O-])c2cc(Cl)ccc2F)CC1	·	·	-3.9	2.2	·	·
COc1ccc(NC(=S)N(CCCN2CCC(C)CC2)Cc2cccs2)cc1	2.7	0.1	9.0	-0.6	-5.6	10.9

Source: PubChem
